# An excerpt weighted towards active compounds, which were near 12% of everything screened.
# L major viab: Leishmania major promastigote growth inhibition, primary screen; AID 1063, 2008; 200,000 tested, 9% active; inhibition, % at 10 µM; Leishmania major promastigotes, resazurin fluorescence viability; in the data active means inhibition above about 50%;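 further: promastigotes grown with compound for 44 hours at 28 °C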
# WT yeast gro inh: growth inhibition of WT strain, primary screen, mitochondrial fusion inhibitor project, WT and mutant strains, chemical genetic. 190,000 tested, 2.1% active. inhibition, % at 10 µM. mitochondrial fusion phenotypic screen; in the data active means inhibition above about 58%; tested in S. cerevisiae
# Arbovirus inh: antivirals against arbovirus infection, primary screen, cell-based, full library, 10K replicate subset | arbovirus infection cell-based antiviral screen | inhibition, % at 10 µM | 200,000 tested, 0.37% active | AID 1251, 2008; in the data active means inhibition above about 30%
# CHOP inh: inhibitors of CHOP promoter induction, primary screen, cell-based, unfolded protein response, luciferase reporter | CHO-K1 CHOP-promoter luciferase, tunicamycin-induced, 15-18 h | inhibition, % at 10 µM | 220,000 tested, 3.8% active | AID 2732, 2010;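 active means compounds that reduced the stress-induced luciferase reporter signal by more than about 70% of percent inhibition, limit read from the data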;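 further: 0% = tunicamycin plus vehicle and 100% = wells without tunicamycin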
# Starred values were filed as active, the others as inactive; / = no result shown.
SMILES,L major viab,WT yeast gro inh,Arbovirus inh,CHOP inh
CCOCCCNCc1c(Cl)cccc1Cl,2.1,5.0,-20.0,14.4
COc1ccc(C(=O)/C=C/C(=O)N(Cc2ccccc2)C(C(=O)NC2CCCCC2)c2ccncc2)c(O)c1 (stereo not given),92.6*,-1.6,-10.1,9.5
CC(=O)N1CCc2cc(Br)cc(S(=O)(=O)NCCN3CCCCC3C)c21 (stereo not given),99.2*,-12.7,7.0,10.8
COc1ccc(C(=O)/C=C/Nc2ccc(S(N)(=O)=O)cc2)cc1OC,/,/,/,23.1
Cc1cc(S(=O)(=O)NCc2ccccc2)ccc1OCC(=O)Nc1cccc([N+](=O)[O-])c1,98.8*,8.2,-6.1,-34.1
CCc1nc2cc(CC(=O)O)ccc2o1,-3.3,-9.6,8.8,33.3
CCN(CC)c1ccc(/C=C2\SC(=O)N(C(C)C)C2=O)o1,/,/,/,-68.8
Cc1ccc(S(=O)(=O)[N-]c2nc3ccccc3nc2-n2cc[n+](CCC(C)C)c2)cc1,99.5*,-14.3,-4.9,30.1
Cc1ccccc1S(=O)c1ccccc1C(=O)O (stereo not given),/,/,/,12.8
Cc1nn(CC(=O)Nc2cccc(S(N)(=O)=O)c2)c(C)c1[N+](=O)[O-],63.4*,13.7,8.8,15.6
O=C(CCCN1C(=O)/C(=C/c2ccccc2)SC1=S)Nc1ccccc1O,23.7,2.4,9.6,82.0*
COc1ccc(CN(Cc2cccnc2)C(=S)NCCc2ccccc2)cc1OC,100.2*,0.9,5.4,-2.5
COc1cccc(OC)c1OCCNCCO,11.1,-10.4,9.9,-21.6
COc1ccc(CNC(=O)c2noc(C(C)C)c2[N+](=O)[O-])cc1,54.2*,-2.5,10.7,4.2
COc1ccc(Nc2ccnc(Nc3ccc(OC)cc3)n2)cc1,100.4*,46.6,-38.8,56.6
O=C(Cc1ccc(Cl)c(Cl)c1)OCCN1CCCC1,/,/,/,7.8
O=C(CCCn1c(=O)c2ccccc2n(CC(=O)NCc2ccco2)c1=O)NCc1ccco1,0.9,-2.0,0.2,72.8*
CC1=NN2C(=N)/C(=C\c3cc(C)n(Cc4ccccc4)c3C)C(=O)N=C2S1,/,/,/,-10.7
NC(=O)C1(c2ccccc2)CCOCC1,-4.5,11.4,3.2,-30.3
COc1ccccc1Nc1nnc(SCC(=O)Nc2cc(C)on2)s1,-2.2,-7.0,-1.6,95.3*
COc1cccc(CN(C)CC(=O)Nc2ccccc2N2CCOCC2)c1OC,3.3,20.7,-15.8,-10.5
Cc1ccc2nc(NC(=O)CCCC(=O)O)sc2c1,-4.4,-1.9,-3.3,82.3*
Cc1ccc(S(=O)(=O)CC(CN2CCOCC2)N2CCOCC2)cc1 (stereo not given),-3.7,-9.8,11.6,17.9
COCCN1CN(S(=O)(=O)c2ccccc2)c2nc3ccccc3nc21,7.1,4.7,-4.3,14.4
Cc1ccc(C(=O)Nc2cc([N+](=O)[O-])ccc2C)cc1,-0.5,-0.2,5.5,3.6
SMILES,L major viab,WT yeast gro inh,Arbovirus inh,CHOP inh
CCOP(=O)(OCC)c1nc(/C=C/c2ccccc2)oc1NCc1ccc(OC)cc1,13.3,8.7,-32.0,76.5*
Cc1ccc(O)c(C(=O)c2cnn(C(=O)COc3ccccc3C#N)c2)c1,/,/,/,43.7
O=C(COC(=O)/C=C/c1ccc(Cl)cc1)Nc1ccccc1,-6.2,-5.9,4.3,25.0
OCC1(Cc2cccc(C(F)(F)F)c2)CCN(Cc2cc(F)cc(F)c2)CC1,85.7*,69.3*,-31.2,10.6
COc1ccc(CN2CCN(C(=O)c3cccs3)CC2)c(OC)c1OC,94.8*,-0.7,2.4,50.7
CC12COC3(C(=O)Nc4ccc5ccccc5c4)CC1CCC32C (stereo not given),21.3,77.1*,7.7,15.8
O=c1cc(CSc2ccc(Cl)cc2)nc(N2CCCCC2)[nH]1,14.2,11.7,-11.4,42.6
COc1ccccc1C(=O)OCc1c(F)cccc1Cl,-3.4,6.2,-0.2,24.6
CCc1ccc(O)c(N=Cc2cccc(C)c2O)c1,5.6,-1.1,8.9,75.9*
CC(=O)c1sc(NC(=O)c2ccccc2F)nc1-c1ccccc1,-6.7,10.0,2.7,-16.1
c1ccc(-c2ccccc2OCCCN2CCCCC2)cc1,95.0*,-11.2,-9.8,38.2
NNC(=O)c1ccc(CSc2cccc3cccnc23)cc1,-11.9,11.1,15.6,-21.2
CCOc1cc(/C=C2\SC(=S)N(Nc3ccccc3)C2=O)ccc1O,19.8,68.6*,-30.2,42.7
CCOc1cc(C(=O)Nc2ccncc2)cc(OCC)c1OCC,6.0,-8.6,14.8,-0.4
Cc1ncc([N+](=O)[O-])n1Cc1cccc2ccccc12,57.2*,-15.3,2.2,37.1
Cn1c(=O)c(=O)n(C)c2cc(S(=O)(=O)N3CCN(C4CCCCC4)CC3)ccc21,-2.2,-16.3,-4.0,12.9
Fc1ccccc1CNCCC(Cc1ccccc1)c1ccc2c(c1)OCO2 (stereo not given),66.0*,37.2,-38.2,28.2
CCC(=O)N1CCc2cc(Br)cc(S(=O)(=O)NCCN3CCOCC3)c21,/,3.3,0.4,/
CN(C)CCCNC(=O)/C(=C\c1ccc(-c2ccc(Br)cc2)o1)NC(=O)c1ccccc1,100.5*,-11.2,-35.4,81.2*
O=C(CC1Sc2ncnn2C1=O)Nc1ccccc1 (stereo not given),99.8*,-9.2,7.7,8.7
Cc1cc(C)nc(NS(=O)(=O)c2ccc(NC(=S)NC(=O)C3CCCC3)cc2)n1,-15.2,1.2,3.4,71.9*
O=c1cc(O)cc(/C=C/c2ccc(O)c(O)c2)o1,/,/,/,9.9
CC(C)(CN1CCN(Cc2ccccc2)CC1)NS(=O)(=O)c1ccccc1,/,/,/,-7.3
O=C(NC(=S)NNS(=O)(=O)c1ccc(Cl)cc1)c1cccnc1,-5.1,-4.9,-1.0,16.2
FC(F)(F)c1cccc(-c2ccn3ncnc3n2)c1,-1.5,1.8,2.0,22.0
COc1ccc(CNC(=O)/C=C/c2ccc(S(=O)(=O)NCc3ccco3)cc2)cc1OC,67.7*,-11.6,7.6,5.4
CC(C)(C)c1cccc(C2(O)C(=O)c3ccccc3C2=O)c1O,/,/,/,7.3
CCOC(=O)c1oc2ccc(Br)cc2c1NC(=O)CN1CCN(C)CC1,2.8,8.7,-17.8,3.7
O=C(NCCc1ccc(Cl)cc1)/C(=C/c1cccnc1)NC(=O)c1ccccc1,58.7*,5.8,-1.6,-1.9
Cc1cc(Br)cc(C)c1OCCCCN(C)C,99.7*,-1.0,-20.7,20.1
